Screening results from PubChem.
Only some compounds are listed: those with a hit (about 2.7% of all), similar ones and a draw of the others.
Pf gamet viab: kills late stage P. falciparum gametocytes | P. falciparum stage V gametocytes, ATP luminescence, 24 h | inhibition, % at 10.9 µM | 150,000 tested, 0.065% active | AID 743093;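 active = inhibition above the mean plus 3 SD of compounds within the control limits, set per campaign, cut at about 38% in these data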;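 note: 0% = DMSO wells and 100% = medium only without gametocytes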
Mcl-1 Bim block: human Bim-Mcl-1 interaction inhibition. Bead-based flow cytometry, Bim peptide-Mcl-1 binding. 190,000 tested, 0.1% active. inhibition, % at 10 µM. Q07820; in the data active = inhibition above about 40%;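 note: 0% = no compound tracer wells and 100% = peptide blocker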
Target sequence (Q07820 whole entry, looked up): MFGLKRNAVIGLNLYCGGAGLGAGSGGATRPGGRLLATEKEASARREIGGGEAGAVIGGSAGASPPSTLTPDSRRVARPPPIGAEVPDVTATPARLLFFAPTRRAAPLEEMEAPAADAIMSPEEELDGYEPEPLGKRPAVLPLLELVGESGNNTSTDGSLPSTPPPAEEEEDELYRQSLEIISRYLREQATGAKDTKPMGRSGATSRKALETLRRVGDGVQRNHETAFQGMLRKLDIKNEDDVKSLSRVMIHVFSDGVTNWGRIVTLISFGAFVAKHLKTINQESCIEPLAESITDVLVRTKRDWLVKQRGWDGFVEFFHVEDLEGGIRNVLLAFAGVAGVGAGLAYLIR
Mcl1-Noxa inh: Mcl-1/Noxa interaction inhibition; TR-FRET Mcl-1/Noxa peptide binding, 2 h; inhibition, % at 21.7 µM; 220,000 tested, 1.5% active;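 active = compounds that cut the protein-peptide binding signal by more than 50% relative to plate controls in a single-dose test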;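 note: His-tagged Mcl-1 with rhodamine Noxa BH3 peptide and terbium anti-His antibody; 0% = Mcl-1 plus Noxa peptide wells and 100% = peptide-only wells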
eIF4E 4G PPI: inhibitors of eIF4E and eIF4G interaction in translation initiation; P63073+Q04637; TR-FRET eIF4E-eIF4GI(517-606) binding, 2 h; inhibition, % at 21.7 µM; 220,000 tested, 0.37% active; AID 782;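 active = inhibition above about 30%, limit read from the data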;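 note: 0% = full FRET control wells and 100% = background wells lacking eIF4GI fragment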
14-3-3 Bad inh: disrupts binding of bovine 14-3-3 zeta to phospho-Bad peptide; TR-FRET 14-3-3zeta/Dy647-pBad peptide displacement, 1 h; inhibition, % at 21.7 µM; 220,000 tested, 0.71% active; AID 781;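 active = inhibition above about 70%, limit read from the data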;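 note: 0% = full 14-3-3 plus peptide FRET controls and 100% = background without 14-3-3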
Target sequence (P63103 whole entry, looked up): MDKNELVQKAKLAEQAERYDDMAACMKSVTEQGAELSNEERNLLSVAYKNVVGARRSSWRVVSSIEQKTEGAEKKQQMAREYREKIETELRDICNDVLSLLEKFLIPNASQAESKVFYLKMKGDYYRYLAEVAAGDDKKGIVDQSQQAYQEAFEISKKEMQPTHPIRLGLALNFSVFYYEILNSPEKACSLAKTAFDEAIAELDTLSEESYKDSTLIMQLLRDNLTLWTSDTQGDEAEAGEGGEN
Mcl1 Bid PPI: Mcl-1/Bid interaction inhibition; Q07820; TR-FRET Mcl-1/Bid-Dy647 peptide binding, 1536-well; inhibition, % at 21.7 µM; 220,000 tested, 0.97% active; AID 1021;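 active = compounds that cut the binding signal by more than half at the single screening dose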;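 note: His-tagged Mcl-1 with europium anti-His antibody binding Bid BH3 peptide; 0% = Mcl-1 plus peptide wells and 100% = peptide-only wells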
An asterisk follows results filed as active; nt = no result shown; [ ] = remark or other dose.

SMILES	Pf gamet viab	Mcl-1 Bim block	Mcl1-Noxa inh	eIF4E 4G PPI	14-3-3 Bad inh	Mcl1 Bid PPI
CCN(CC)S(=O)(=O)c1ccc(N2CCOCC2)c(NC(=O)c2ccc(C#N)cc2)c1	-1	-2	8	-3	-1	-17
Cc1nc2ccccc2nc1N/N=C/c1ccc(O)cc1	-20	nt	2	-4	-2	-23
CC1CCN(c2c([N+](=O)[O-])c(=O)oc3ccccc23)CC1	nt	-1	-8	3	-6	-14
O=C(c1sc2cc([N+](=O)[O-])ccc2c1Cl)N1CCOCC1	-2	-2	7	7	21	-29
COc1ccc(CCNC(=O)c2ccc(CNS(=O)(=O)c3ccc(C(C)(C)C)cc3)cc2)cc1OC	nt	-6	17	-1	2	97*
CC(NC(=O)CCC(=O)N1CCCCCC1)c1ccccc1 (configuration not stated)	-2	nt	nt	nt	nt	nt
C=C(C)C(=O)Nc1cccc(C2=NOC3(C2)C[C@@H](C(N)=O)N(C(=O)/C(C)=C/C)C3)c1 (some centres not stated)	-8	nt	73*	10	34	-114
c1ccc(COc2ccc(OCCn3cncn3)cc2)cc1	-3	0	12	-10	3	2
Cc1cccc(CN2CCc3c(OCC(=O)NCc4ccco4)cccc3C2=O)c1	nt	-7	3	-2	6	95*
CNCc1ccccc1OCc1ccccc1F	-16	3	74*	1	-8	-3
CCOC(=O)C(=O)Nc1ncc(Cl)s1	9	nt	-9	1	-4	-5
Cc1noc2ncnc(SCc3ccc(C(F)(F)F)cc3)c12	-23	nt	11	-3	3	69*
Cn1c(N)c(C(=O)CSc2nc3ccccc3c(=O)n2Cc2ccccc2)c(=O)n(C)c1=O	-13	nt	-91	3	67	52*
O=C1C(C=NCc2ccncc2)=C(O)c2ccccc21	nt	0	17	0	-5	96*
COc1ccc(NC(=O)C(Cl)=C(Cl)Cl)cn1	-6	3	16	2	-2	6
O=C(CCC(=O)OC(C(=O)c1ccccc1)c1ccccc1)Nc1ccccc1 (configuration not stated)	-20	1	-6	3	87*	7
COc1ccc(NC(=S)N(CCO)Cc2cc3c(C)cc(C)cc3[nH]c2=O)cc1	-16	nt	8	1	-5	-110
CC(C)N1CCN(Cc2ccc(Sc3nncn3C)o2)CC1CCO (configuration not stated)	14	nt	-22	94*	-2	-10
Cc1ccc(NC(=O)CC(C(=O)O)c2ccccc2)cc1 (configuration not stated)	24	0	-11	9	1	-19
CCCCCCC(=O)Nc1nc(C)c(-c2csc(Nc3cc(Cl)ccc3C)n2)s1	4	0	29	2	19	-14
COC(=O)CCN(C(=O)c1ccc2c(c1)OCO2)c1ccccn1	2	-2	-11	-6	-2	-4
CCOc1cc(S(=O)(=O)Nc2ccccn2)ccc1F	-9	50*	-11	2	46	-3
CC(C)(C)Cc1nnc(NC(=O)Cc2cccs2)s1	-11	-6	60*	25	34	-30
O=C(OC(C(=O)NCc1ccco1)C(OC(=O)c1ccccc1)C(=O)NCc1ccco1)c1ccccc1 (configuration not stated)	23	-3	-4	12	-14	-33
CC(NC(=O)CN(c1ccc(Cl)cc1)S(C)(=O)=O)c1ccccc1 (configuration not stated)	13	nt	nt	nt	nt	nt
SMILES	Pf gamet viab	Mcl-1 Bim block	Mcl1-Noxa inh	eIF4E 4G PPI	14-3-3 Bad inh	Mcl1 Bid PPI
CNC(=O)CC1C(=O)N(c2ccc(OC)cc2)C(=S)N1NC(=O)c1cccc(F)c1 (configuration not stated)	14	nt	-3	4	-3	99*
CN1CCN(C(=O)CSc2nc(-c3cccs3)ccc2C#N)CC1	-6	-1	56*	2	1	-9
COC(=O)COc1ccc(S(=O)(=O)Nc2ccc3c(c2)OCO3)cc1	13	-2	9	55*[fluorescence artefact?]	-11	-18
COc1cc(/C=N/n2cc(-c3ccccc3)[nH]c2=S)cc(OC)c1O	-14	nt	41	-1	1	-17
C/C(C/C(C)=C1/SC(=S)NC1=O)=C1\SC(=S)NC1=O	-4	-1	73*	2	37	78*
Cn1cnnc1SCC(=O)Nc1nc(-c2ccccc2)cs1	13	-2	56*	2	-2	-5
NC(=O)NC(=O)COC(=O)c1ccc(OC(F)F)cc1	-5	0	15	0	2	-68
COC(=O)/C=C1\OC(c2ccccc2)=CC1=O	nt	-15	66*	10	-6	1
Clc1cccc(N/N=C/c2ccc(N3CCOCC3)s2)c1	3	-14	87*	7	1	-38
NC(=NCc1ccc2c(c1)OCO2)NC(=O)c1ccccc1	25	-1	9	68*	77*	7
N=C(N)SCP(=O)(c1ccccc1)c1ccccc1	7	nt	9	-13	-1	56*
O=C(CSc1nnc2c3ccccc3c3ccccc3c2n1)Nc1ccccc1	nt	-3	13	-27	-12	-51
Cc1cccc(-n2cc(-c3ccc([N+](=O)[O-])cc3)[nH]c2=S)c1	-26	-6	52*	-1	15	34
O=C(OCn1nnc2ccccc2c1=O)C1CCCCC1	nt	0	54*	7	-1	-17
CC1(C)CC(=O)C(N=Nc2ccc(-c3ccccc3)cc2)=C(O)C1	16	-1	-60	0	9	-6
CC(C(=O)Nc1ccc2c(c1)OCCO2)N(C)Cc1c(F)cccc1Cl (configuration not stated)	6	1	5	-3	97*	-38
COc1ccccc1N=C1NC(=O)/C(=C/c2ccc(N(C)C)cc2)S1	4	nt	nt	nt	nt	nt
COc1cccc(/C=C/C(=O)OCC(=O)NCc2ccco2)c1	-6	-3	41	-1	-7	-2
COc1ccc(C(=O)n2c(C)c(CCO)c(=O)n2C)cc1	10	1	2	3	-8	-70
O=C(NNc1c2ccccc2nc2ccccc12)c1ccccc1Cl	15	nt	nt	nt	nt	nt
CN(CCOC(=O)/C=C/c1ccco1)Cc1ccccc1	9	0	23	14	15	-79
CCOC(=O)N1CCC(NC(=O)c2ccc3c(c2)sc2nc(-c4ccccc4)cn23)CC1	nt	-2	-17	nt	nt	-32
CN(C)c1ccc(NC(=O)/C=C/c2c(Cl)cccc2Cl)cc1	8	-8	83*	8	7	9
Cc1ccnn1CCC(=O)O	5	nt	0	0	-6	-26
